Measured values: PubChem BioAssay (EPA / NIEHS)
Values joined by “and” are separate entries in the source; they are usually repeats but may differ in a detail not shown here. Equal values may be shown once. Inconclusive results are not listed. Active and inactive are the calls of the source. The calls were made as follows: active = hit-call score of the fitted dose curve at least 0.9, where 1 is the maximum; inconclusive = response in the unintended direction; inactive = score below 0.9.

How the values were obtained:
[1] = molecular target: mouse Peroxisome Proliferator-activated Receptor gamma (PPARg), Pparg (gene 19016) (UniProt P37238); experiment: ATG_mPPARg_XSP1: Attagene TRANS-FACTORIAL Multi-Species (XSP1) HepG2 Assay for mouse Peroxisome Proliferator-activated Receptor gamma (PPARg) (AID 2283802)
Method: ATG_XSP1_multi-species_TRANS is a cell-based, multiplexed assay created by modifying the existing Attagene TRANS-FACTORIAL system to include a panel of nuclear receptors from some or all the following species: human (Homo sapiens), mouse (Mus musculus), frog (Xenopus laevis), zebrafish (Danio rerio), chicken (Gallus gallus), and turtle (Chrysemys picta). The ECOTOX-FACTORIAL format uses HepG2, a human liver cell line, with measurements taken at 24 hours after chemical dosing in a 24-well plate. Xsp1 included 3 nM 6-alpha-fluorotestosterone to partially stimulate the androgen receptor.ATG_mPPARg_XSP1 is one of 29 assay components measured or calculated from the ATG_XSP1_multi-species_TRANS assay. It is designed to make measurements of mRNA induction, a form of inducible reporter, as detected with fluorescence intensity signals by Reverse transcription polymerase chain reaction (RT-PCR) and Capillary electrophoresis technology.The assay endpoint ATG_mPPARg_XSP1 was analyzed in the positive analysis fitting direction relative to DMSO as the negative control and baseline of activity. Using a type of inducible reporter, measures of mRNA for gain-of-signal activity can be used to understand the reporter gene at the transcription factor-level as they relate to the gene PPARg. Furthermore, this assay endpoint can be referred to as a primary readout, because this assay has produced multiple assay endpoints where this one serves a reporter gene function. To generalize the intended target to other relatable targets, this assay endpoint is annotated to the nuclear receptor intended target family, where the subfamily is non-steroidal.
Human liver HepG2 cells are transiently transfected with multiple reporter transcription units (MRTUs) in 6-well plates using FuGene 6 reagent (Roche; 3 ml FuGene/1 mg DNA). The MRTU constructs are regulated by a cis-regulating element (promoter). […] A major difference between the CIS and TRANS system is that in CIS activities of endogenous TFs are measured, whereas the TRANS assay evaluates changes in activities of exogenous, chimeric NR-Gal4 proteins. […] At the end of 24 hour incubation, total RNA was isolated using TriZol reagent (Invitrogen). The isolated RNA is then reverse-transcribed using oligo(dT) primer and Mo-MLV reverse transcriptase (Invitrogen) with DNAse I (Ambion) treatment for 30 min. […] The fragments were purified using Qiaquick PCR columns (Qiagen), analyzed on an ABI 3130xL genetic analyzer (Applied Biosystems) with peak positions identified by using a set of X-rhodamine (ROX)-labeled MapMarker1000 molecular weight standards (BioVentures). […]

[2] = molecular target: Nuclear receptor subfamily 1 group I member 2 (Mus musculus) (UniProt O54915); experiment: ATG_mPXR_XSP1: Attagene TRANS-FACTORIAL Multi-Species (XSP1) HepG2 Assay for mouse Pregnane X Receptor (PXR) (AID 2283803)
Procedure, shortened: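 Transiently transfected HepG2 cells expressing a receptor-Gal4 chimera drive a GAL4-UAS reporter; 3 nM 6-alpha-fluorotestosterone included. Reporter mRNA read 24 h post-dose by RT-PCR and capillary electrophoresis; gain of signal relative to DMSO.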

[3] = molecular target: zebrafish Thyroid Hormone Receptor alpha (TRa), thraa (gene 30670) (UniProt Q98867); experiment: ATG_zfTRa_XSP1: Attagene TRANS-FACTORIAL Multi-Species (XSP1) HepG2 Assay for zebrafish Thyroid Hormone Receptor alpha (TRa) (AID 2283807)
Procedure, shortened: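 HepG2 cells transiently transfected with GAL4-UAS reporter units including a zebrafish TRa–Gal4 chimera, dosed 24 h with 3 nM 6-alpha-fluorotestosterone present. Reporter mRNA quantified by RT-PCR and capillary electrophoresis; gain versus DMSO.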

[4] = molecular target: human Thyroid hormone Receptor beta (TRb), THRB (gene 7068) (UniProt P10828); experiment: ATG_hTRb_XSP1: Attagene TRANS-FACTORIAL Multi-Species (XSP1) HepG2 Assay for human Thyroid hormone Receptor beta (TRb) (AID 2283808)
Procedure, shortened: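 HepG2 cells transiently transfected with reporter units driving GAL4-UAS reporters for chimeric NR-Gal4 proteins; 24 h chemical exposure with 3 nM 6-alpha-fluorotestosterone present. Reporter mRNA quantified by RT-PCR and capillary electrophoresis, gain of signal versus DMSO.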

[5] = molecular target: zebrafish Thyroid Hormone Receptor beta (TRb), thrb (gene 30607) (UniProt Q9PVE4); experiment: ATG_zfTRb_XSP1: Attagene TRANS-FACTORIAL Multi-Species (XSP1) HepG2 Assay for zebrafish Thyroid Hormone Receptor beta (TRb) (AID 2283809)
Procedure, shortened: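 HepG2 cells transiently transfected with multiplexed GAL4-UAS reporter units expressing chimeric zebrafish TRb–Gal4. Dosed 24 h with 3 nM 6-alpha-fluorotestosterone present; reporter mRNA measured by RT-PCR, HpaI digestion and capillary electrophoresis; gain of signal versus DMSO.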

[6] = ATG_XTT_Cytotoxicity_XSP1: Cytotoxicity Assessment in the Attagene TRANS-FACTORIAL Multi-Species (XSP1) HepG2 Assay (AID 2283810)
Procedure, shortened: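 XTT viability readout taken at 24 hours post-dosing in HepG2 liver cells co-treated with 3 nM 6-alpha-fluorotestosterone. Signal loss relative to DMSO controls reflects cytotoxicity.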

[7] = ATG_M_06_XSP2: Attagene TRANS-FACTORIAL Multi-Species (XSP2) HepG2 Assay for M06 Transcription Factor (Internal Marker) (AID 2283811);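 also: internal background marker reporter mRNA measured by RT-PCR and capillary electrophoresis; hits are increases in signal above the DMSO baseline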
Procedure, shortened: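 HepG2 cells transiently transfected with GAL4-UAS multi-reporter constructs, dosed 24 h with 3 nM 6-alpha-fluorotestosterone plus 1.5 nM norgestrel present to stimulate androgen receptor. Reporter mRNA quantified by RT-PCR, 6-FAM labelling, HpaI digestion and capillary electrophoresis; gain-of-signal fitted versus DMSO baseline.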

[8] = molecular target: Estrogen receptor beta (Homo sapiens) (UniProt Q92731); experiment: ATG_hERb_XSP2: Attagene TRANS-FACTORIAL Multi-Species (XSP2) HepG2 Assay for human Estrogen Receptor (ERb) (AID 2283813);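 also: actives raise reporter mRNA above DMSO so AC50 reflects agonist induction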
Procedure, shortened: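 HepG2 cells transiently transfected with GAL4-UAS reporter units and chimeric human ERb-Gal4, 24 h exposure. Reporter mRNA quantified by RT-PCR with FAM labelling, HpaI digestion and capillary electrophoresis; gain of signal versus DMSO.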

[9] = test system: turtle Thyroid Hormone Receptor, alpha (TRa), gene 101949057; experiment: ATG_trTRa_XSP1: Attagene TRANS-FACTORIAL Multi-Species (XSP1) HepG2 Assay for turtle Thyroid Hormone Receptor, alpha (TRa) (AID 2283806)
Procedure, shortened: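 HepG2 cells transiently transfected with GAL4-UAS reporter units and chimeric receptor-Gal4 constructs, with 3 nM 6-alpha-fluorotestosterone present. Reporter mRNA was quantified 24 h after dosing by RT-PCR, 6-FAM labelling and capillary electrophoresis; gain of signal versus DMSO.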

[10] = test system: turtle Estrogen Receptor (ERa), gene 101933533; experiment: ATG_trERa_XSP2: Attagene TRANS-FACTORIAL Multi-Species (XSP2) HepG2 Assay for turtle Estrogen Receptor (ERa) (AID 2283812);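 also: human HepG2 liver cells transiently expressing turtle ERa-Gal4 chimeric receptor; actives raise reporter signal above DMSO so AC50 reflects agonist activity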
Procedure, shortened: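 HepG2 cells transiently transfected with GAL4-UAS reporter units expressing turtle ERa-Gal4 chimera. Reporter mRNA measured after 24 h dosing by RT-PCR, fluorescent labelling and capillary electrophoresis; gain of signal fitted versus DMSO.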

Measured: AC50

Chain of Nuclear receptor subfamily 1 group I member 2 (Mus musculus) (O54915 whole entry, looked up, the tested form may be a part): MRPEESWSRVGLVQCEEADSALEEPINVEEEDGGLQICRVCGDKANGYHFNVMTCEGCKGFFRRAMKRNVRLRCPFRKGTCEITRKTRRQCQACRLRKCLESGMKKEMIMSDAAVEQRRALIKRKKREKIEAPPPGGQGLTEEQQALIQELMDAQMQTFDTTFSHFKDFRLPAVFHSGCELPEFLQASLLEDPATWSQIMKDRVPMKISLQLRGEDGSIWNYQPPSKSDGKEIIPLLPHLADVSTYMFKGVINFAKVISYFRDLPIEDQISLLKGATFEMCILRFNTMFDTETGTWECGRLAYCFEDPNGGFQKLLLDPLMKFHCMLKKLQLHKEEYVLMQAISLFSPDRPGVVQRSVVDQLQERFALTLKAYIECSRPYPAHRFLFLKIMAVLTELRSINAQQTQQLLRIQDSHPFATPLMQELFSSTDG
Chain of mouse Peroxisome Proliferator-activated Receptor gamma (PPARg), Pparg (gene 19016) (P37238 whole entry, looked up): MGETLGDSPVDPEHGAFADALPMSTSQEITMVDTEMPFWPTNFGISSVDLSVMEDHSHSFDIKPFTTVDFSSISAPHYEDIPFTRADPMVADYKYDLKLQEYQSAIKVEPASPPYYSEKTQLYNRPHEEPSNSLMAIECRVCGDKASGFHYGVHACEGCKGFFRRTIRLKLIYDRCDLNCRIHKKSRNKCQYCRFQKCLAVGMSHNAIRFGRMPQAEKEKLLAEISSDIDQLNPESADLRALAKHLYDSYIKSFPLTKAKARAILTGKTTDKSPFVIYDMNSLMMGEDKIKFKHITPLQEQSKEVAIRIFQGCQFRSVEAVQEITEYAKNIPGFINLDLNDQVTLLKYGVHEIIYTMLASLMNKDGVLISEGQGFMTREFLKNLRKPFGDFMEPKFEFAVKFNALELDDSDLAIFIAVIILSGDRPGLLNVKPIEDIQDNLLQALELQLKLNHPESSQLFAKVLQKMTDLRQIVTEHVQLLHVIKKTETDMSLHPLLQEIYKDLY
Chain of zebrafish Thyroid Hormone Receptor beta (TRb), thrb (gene 30607) (Q9PVE4 whole entry, looked up, the tested form may be a part): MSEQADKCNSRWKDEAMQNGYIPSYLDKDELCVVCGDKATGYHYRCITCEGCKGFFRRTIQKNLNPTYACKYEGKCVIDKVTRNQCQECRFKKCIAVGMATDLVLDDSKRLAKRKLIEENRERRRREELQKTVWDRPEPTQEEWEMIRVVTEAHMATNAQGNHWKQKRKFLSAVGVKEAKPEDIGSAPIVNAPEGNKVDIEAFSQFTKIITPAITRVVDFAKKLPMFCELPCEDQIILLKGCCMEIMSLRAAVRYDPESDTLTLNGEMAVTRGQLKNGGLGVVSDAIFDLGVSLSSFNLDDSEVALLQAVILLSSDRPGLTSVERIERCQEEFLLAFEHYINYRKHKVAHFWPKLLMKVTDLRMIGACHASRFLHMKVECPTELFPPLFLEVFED
Chain of human Thyroid hormone Receptor beta (TRb), THRB (gene 7068) (P10828 whole entry, looked up, the tested form may be a part): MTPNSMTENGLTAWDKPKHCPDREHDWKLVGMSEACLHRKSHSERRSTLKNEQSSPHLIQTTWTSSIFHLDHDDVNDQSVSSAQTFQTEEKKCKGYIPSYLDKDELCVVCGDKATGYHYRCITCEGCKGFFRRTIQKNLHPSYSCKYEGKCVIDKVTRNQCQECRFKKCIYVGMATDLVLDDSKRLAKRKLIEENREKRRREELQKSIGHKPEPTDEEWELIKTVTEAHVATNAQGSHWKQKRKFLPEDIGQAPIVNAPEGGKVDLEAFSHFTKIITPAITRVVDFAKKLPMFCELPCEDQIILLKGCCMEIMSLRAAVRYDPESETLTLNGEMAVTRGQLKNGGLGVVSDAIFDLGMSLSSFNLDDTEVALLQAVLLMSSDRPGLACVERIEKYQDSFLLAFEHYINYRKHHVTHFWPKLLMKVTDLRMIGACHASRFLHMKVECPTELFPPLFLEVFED
Chain of zebrafish Thyroid Hormone Receptor alpha (TRa), thraa (gene 30670) (Q98867 whole entry, looked up, the tested form may be a part): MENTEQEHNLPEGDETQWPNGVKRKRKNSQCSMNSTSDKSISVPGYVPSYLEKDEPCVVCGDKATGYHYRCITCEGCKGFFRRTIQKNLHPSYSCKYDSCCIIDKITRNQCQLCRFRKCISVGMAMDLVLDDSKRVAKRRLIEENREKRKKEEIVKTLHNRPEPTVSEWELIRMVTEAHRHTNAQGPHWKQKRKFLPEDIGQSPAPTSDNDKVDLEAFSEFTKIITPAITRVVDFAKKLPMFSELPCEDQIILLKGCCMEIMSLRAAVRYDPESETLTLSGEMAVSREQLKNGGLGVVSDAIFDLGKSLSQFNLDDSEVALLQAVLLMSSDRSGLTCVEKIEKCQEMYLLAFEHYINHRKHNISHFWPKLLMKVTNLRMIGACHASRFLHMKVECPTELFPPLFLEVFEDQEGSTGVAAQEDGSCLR
Chain of Estrogen receptor beta (Homo sapiens) (Q92731 whole entry, looked up, the tested form may be a part): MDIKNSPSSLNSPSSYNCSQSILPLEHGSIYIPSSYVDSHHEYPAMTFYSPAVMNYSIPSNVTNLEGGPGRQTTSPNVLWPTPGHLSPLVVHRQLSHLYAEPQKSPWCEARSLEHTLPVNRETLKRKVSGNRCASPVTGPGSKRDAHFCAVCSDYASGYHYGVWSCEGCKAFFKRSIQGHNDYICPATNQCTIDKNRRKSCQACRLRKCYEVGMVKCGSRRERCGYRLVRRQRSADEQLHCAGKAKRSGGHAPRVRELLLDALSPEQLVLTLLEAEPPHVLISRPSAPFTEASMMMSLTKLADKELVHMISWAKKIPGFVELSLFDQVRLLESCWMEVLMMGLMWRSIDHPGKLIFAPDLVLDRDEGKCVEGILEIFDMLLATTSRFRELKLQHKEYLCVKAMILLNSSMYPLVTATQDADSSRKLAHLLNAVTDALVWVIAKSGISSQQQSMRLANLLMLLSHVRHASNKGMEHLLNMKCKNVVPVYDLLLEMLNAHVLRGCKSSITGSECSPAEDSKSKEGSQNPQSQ

C#CCC1=C(C)C(OC(=O)C2C(C=C(C)C)C2(C)C)CC1=O (centres undefined)
active: [1] 26.7 µM | [2] 0.32 µM
inactive: [3] | [4] | [5] | [6] | [7] | [8]

CCOP(=S)(OCC)Oc1ccc2c(C)c(Cl)c(=O)oc2c1
active: [1] 26.7 µM | [2] 0.214 µM
inactive: [9] | [3] | [5] | [7] | [10] | [8]

CCOP(=O)(NC(C)C)Oc1ccc(SC)c(C)c1 (centres undefined)
active: [10] 100 µM and 52.6 µM
inactive: [7] | [8]

CCc1cccc(C)c1N(C(=O)CCl)C(C)COC (centres undefined)
active: [1] 25.5 µM | [2] 3.28 µM
inactive: [9] | [3] | [5] | [6] | [7] | [10] | [8]

Nc1c(Cl)cc([N+](=O)[O-])cc1Cl
inactive: [10] | [8]

CCC(CC)Nc1c([N+](=O)[O-])cc(C)c(C)c1[N+](=O)[O-]
active: [10] 2.52 µM and 1.7 µM
inactive: [7] | [8]

CCCOCC(=Nc1ccc(Cl)cc1C(F)(F)F)n1ccnc1
inactive: [9] | [3] | [4] | [5] | [7] | [8]
active: [1] 0.674 µM | [2] 0.201 µM | [6] 100 µM

COc1ccc(C(=CC(=O)N2CCOCC2)c2ccc(Cl)cc2)cc1OC
inactive: [7] | [10] | [8]

CCC(=O)Nc1ccc(Cl)c(Cl)c1
inactive: [7] | [10]

C#CC(C)(C)NC(=O)c1cc(Cl)cc(Cl)c1
inactive: [9] | [3] | [4] | [5] | [7] | [10]
active: [2] 13.3 µM
